What all share (assay): Cytotoxic Profiling of Annotated Libraries Using Quantitative High-Throughput Screening (AID 1296008); also: nearly all actives have a fitted effect of over 60% in size
Common to all, as to settings: Five cell lines viability, CellTiter-Glo ATP luminescence, 48-72 h; max response: active compounds read low
Background: In ATP-based viability assays light output follows the ATP content of the culture.

One experiment has as its system CRL-7250. In outline:
(§1)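 Cytotoxicity was measured as CellTiter-Glo ATP luminescence, read after 10 min at room temperature. Compound treatment of the cells lasted 48 or 72 hr at 37 degrees Celsius in a qHTS format.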

The subject of the next experiment is HEK293. In outline:
as §1

The subject of a further experiment is HaCat. In outline:
as §1

Several values for one entry are separate records, joined by “and”; a condition that tells them apart may be missing. Equal values may be shown once. Inconclusive results are not listed. Unmarked numbers belong to inactive results. Activity calls are given as the source filed them. Calls follow the shape of the dose curve; as a rule, active = well fitted inhibition curve with a large enough effect; inconclusive = small, poorly fitted or top-dose-only effect; inactive = flat fitted curve, though single readings scatter.
% is scaled to controls: 0 for no effect and ±100 for the full control effect; potency is read from the fitted curve at half-maximal effect.

In the case of `CC[C@H]1CN2CC[C@H]1C[C@@H]2[C@@H](O)c1ccnc2ccc(OC)cc12`, the outcome in the experiment on CRL-7250, in the experiment with HEK293 and in the experiment with HaCat was inactive.

Regarding `CN1[C@@H]2CC[C@H]1CC(OC(=O)C1C=Nc3ccccc31)C2` (some centres not stated), the max response is 0.829% with CRL-7250, -5.26% in the experiment on HEK293 and 2.07% in the experiment with HaCat.

Take `COc1ccccc1CN[C@H]1C2CCN(CC2)[C@H]1C(c1ccccc1)c1ccccc1`: the call with CRL-7250 and with HaCat was inactive. The max response with HEK293 was -17%.

On to `CO[C@@H]1[C@H](O)[C@@H](O[C@@H]2C[C@H]3CC[C@@H]4C(CC[C@]5(C)[C@@H](C6=CC(=O)OC6)CC[C@]45O)[C@@]3(C)[C@H](O)C2)O[C@H](C)[C@@H]1O[C@@H]1O[C@H](CO)[C@@H](O)[C@H](O)[C@H]1O` (some centres not stated), for which the Potency in the experiment on CRL-7250 is 109 nM (active); in the experiment on HEK293, 343 nM (active); in the experiment with HaCat, 769 nM (active).

`Cc1c(Cl)cccc1S(=O)(=O)Nc1nc(CC(=O)N2CCN(C)CC2)cs1`: the max response is 0.391% in the experiment on CRL-7250 and -10.3% with HEK293. The compound was classed as inactive with HaCat.

With `Cc1cccc(NC(=O)N[C@@H]2N=C(c3ccccc3)c3ccccc3N(C)C2=O)c1`, the result with CRL-7250 and in the experiment on HaCat was inactive. The max response in the experiment with HEK293 was -5.08%.

Take `C[C@@]1(C(=O)O)CC[C@]2(C)CC[C@]3(C)C4=CC(=O)c5cc(O)c(O)cc5[C@]4(C)CC[C@@]3(C)[C@@H]2C1`: the outcome in the experiment on CRL-7250 and in the experiment on HaCat was inactive. Besides, in the experiment with HEK293, the max response was -9.77%.

Take `COc1c(C(C)C)cc2c(c1O)[C@@]1(C(=O)O)CCCC(C)(C)C1CC2` (some centres not stated): the compound was called inactive with CRL-7250 and in the experiment on HEK293. In addition, the max response in the experiment on HaCat is 0.977%.

Regarding `Cc1cn(C[C@H](N)C(=O)O)c(=O)n(Cc2cc(-c3ccccc3)sc2C(=O)O)c1=O`, the values for the max response in the experiment on CRL-7250, in the experiment with HEK293 and with HaCat were -1.8%, -3.99% and -2.49%, respectively.

For the compound `O=C(N1CCOCC1)N1CCN(c2ccc(Cl)cc2)CC1`, the compound was called inactive in the experiment on CRL-7250 and in the experiment on HaCat. Moreover, the max response in the experiment with HEK293 is -0.253%.

With `COC1C(O)C(C)OC(OC2C(CO)O[C@@H](O[C@@H]3CC4CCC5C(CC[C@]6(C)[C@@H](C7=CC(=O)OC7)CC[C@]56O)[C@@]4(C)[C@H](O)C3)C(O)C2O)C1O` (some centres not stated), the values for the Potency in the experiment on CRL-7250, in the experiment on HEK293 and with HaCat were 485 nM (active), 432 nM (active) and 3430 nM (active), respectively.

On to `CO[C@H]1[C@H](O)[C@H](O[C@H]2CC[C@]3(C)C4CC[C@]5(C)[C@H](C6=CC(=O)OC6)CC[C@]5(O)C4CC[C@@H]3C2)O[C@@H](C)[C@@H]1O` (some centres not stated), for which the values for the Potency in the experiment on CRL-7250, in the experiment on HEK293 and in the experiment on HaCat were 25.2 nM (active), 22.4 nM (active) and 2240 nM (active), respectively.

As for `CN(C(=O)Cc1ccccc1)C(CN1CCCC1)c1ccccc1` (configuration not stated), the max response was 0.97% in the experiment with CRL-7250, 0.503% in the experiment with HEK293 and 2.22% with HaCat.

Regarding `C1=C2CCCN[C@H]2[C@@H]2C[C@H]1[C@H]1CCCCN1C2`, in the experiment with CRL-7250, the compound was called inactive. Besides, the max response in the experiment with HEK293 is -4.85%; with HaCat it was -5.08%.

As to `C=C[C@H]1CN2CC[C@H]1C[C@@H]2[C@@H](O)c1ccnc2ccccc12`, the max response in the experiment with CRL-7250 is -1.31%; in the experiment with HEK293, -22.7%; with HaCat, 1.51%.

Turning to `COC1=CC(=O)O[C@@H](CCc2ccccc2)C1`, the compound was called inactive with CRL-7250. The max response in the experiment on HEK293 was 0.422%; with HaCat, 3.86%.

Turning to `CCC1NC(=O)C2C(Cl)C(Cl)CN2C(=O)C(C(C)O)NC(=O)CC(c2ccccc2)NC(=O)C(CO)NC1=O` (configuration not stated), the max response in the experiment on CRL-7250 is 3.8%; in the experiment on HEK293, -1.23%; in the experiment on HaCat, 4.16%.

Take `Cc1cc(C(=O)CN2CCCC2)c(C)n1-c1ccc(F)cc1`: the max response was 1.13% and -6.04% with CRL-7250; -9.04% with HEK293; 1.57% and -29% with HaCat.

In the case of `CC1=C2C(=O)C3[C@@H](CC=C4C[C@@H](O)CC[C@@]43C)[C@@H]2CC[C@]12O[C@@H]1C[C@H](C)CN[C@H]1[C@H]2C` (some centres not stated), the compound was classed as inactive in the experiment with CRL-7250 and in the experiment on HaCat. In addition, in the experiment on HEK293, the max response was -3.9%.

For the compound `COC1CC(=O)C23C(=O)NC(CC(C)C)C2C(C)=C(C)C(OO)C3/C=C(\C)CCC(O)C1O` (configuration not stated), the call in the experiment on CRL-7250 and with HaCat was inactive. Moreover, the max response in the experiment on HEK293 was 3.17%.

As to `CN1C(=O)c2ccccc2NC(=O)C1Cc1ccccc1` (configuration not stated), the figures for the max response in the experiment on CRL-7250 and in the experiment with HaCat were 3.07% and 2.89%, respectively. Besides, the compound was classed as inactive in the experiment on HEK293.

`CCC(C)(C#N)O[C@@H]1O[C@H](CO)[C@@H](O)[C@H](O)[C@H]1O` (some centres not stated): the max response in the experiment on CRL-7250 was -24.5%. In addition, the outcome in the experiment on HEK293 and in the experiment on HaCat was inactive.

`CN1CCCC1CCOC(c1cc2nccc(C(=O)O)c2[nH]1)c1ccccc1Cl` (configuration not stated): the call with CRL-7250 was inactive. Moreover, the max response was 1.78% in the experiment with HEK293 and -3.9% in the experiment on HaCat.

On to `C[C@@H]1C(=O)O[C@H]2[C@H](O)[C@@]34[C@@H]5OC(=O)[C@@]3(O[C@@H]3OC(=O)[C@@H](O)[C@@]34[C@H](C(C)(C)C)[C@H]5O)[C@@]12O`, for which the results for the max response in the experiment on CRL-7250 and with HEK293 were -6.45% and -8.33%, respectively. Further, in the experiment with HaCat, the result was inactive.

The values above are taken from PubChem BioAssay (NCATS).
